Assay results taken from PubChem BioAssay (NCATS).
Records with an inconclusive call do not appear. Active and inactive are the calls of the source. Calls follow the shape of the dose curve; as a rule, active = well fitted curve in the direction sought with a large enough effect; inconclusive = small, poorly fitted or top-dose-only effect, or another doubt; inactive = no such curve, though single readings can be large; an effect the other way counts as inactive or inconclusive.

Legend:
[1] = molecular target: Cellular tumor antigen p53 (Homo sapiens) (UniProt P04637); assay: Primary qHTS for small molecule compounds that upregulate eGFP-tagged delta133p53alpha (in N-terminal) cells. (AID 2060322); conditions: NCI-H358 eGFP-delta133p53alpha fluorescence, 24 h; activation: active compounds read high;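 also: series mostly up to about 56 µM; 0% = DMSO vehicle and 100% = reference activator; nearly all actives have a fitted effect of over 75% in size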
Procedure, shortened: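 NCI-H358 cells pre-induced 24 h with 10 ng/ml doxycycline to express N-terminal eGFP-delta133p53alpha, then dosed 24 h at 37C without doxycycline; fixed, Hoechst-stained, GFP intensity by laser scanning cytometry, normalized to DMSO (0%) and 57.5 uM 5-azacytidine (100%).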

[2] = molecular target: Aldehyde dehydrogenase, mitochondrial (Homo sapiens) (UniProt P05091); assay: qHTS for Inhibitors of the Aldehyde Dehydrogenase Family (ALDH2) Primary screen (AID 2061308);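 also: plate controls were vehicle for no effect and reference inhibitor for full effect; nearly all actives have a fitted effect of over 55% in size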
[3] = molecular target: Retinaldehyde dehydrogenase 3 (Homo sapiens) (UniProt P47895); assay: qHTS for Inhibitors of the Aldehyde Dehydrogenase Family (ALDH1A3) Primary screen (AID 2061315);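 also: plate controls were DMSO vehicle for no effect and reference inhibitor for full effect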

Chain of Cellular tumor antigen p53 (Homo sapiens) (P04637 whole entry, looked up): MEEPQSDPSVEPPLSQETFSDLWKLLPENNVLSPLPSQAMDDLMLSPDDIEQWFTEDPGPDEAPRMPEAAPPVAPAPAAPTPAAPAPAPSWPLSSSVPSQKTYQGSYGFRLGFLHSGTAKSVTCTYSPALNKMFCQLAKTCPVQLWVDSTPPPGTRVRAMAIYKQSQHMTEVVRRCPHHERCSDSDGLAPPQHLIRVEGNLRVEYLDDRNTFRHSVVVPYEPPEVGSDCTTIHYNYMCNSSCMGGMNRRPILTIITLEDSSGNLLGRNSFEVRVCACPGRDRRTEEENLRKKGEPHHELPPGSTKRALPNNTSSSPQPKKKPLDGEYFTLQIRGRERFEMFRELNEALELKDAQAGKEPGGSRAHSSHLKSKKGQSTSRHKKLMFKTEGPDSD

CC(=O)OC1CC2(C)C3=CCC4(C)C5C(O)C(O)C(C(C)C)C5(C)CCC4(C)C3CCC2C(C)(C)C1OC1OC(CO)C(O)C(O)C1O (stereo not given)
inactive: activation [1] -1.53% | Potency [2] | Potency [3]

COc1c(C)c(OCC=C(C)C)cc2c1C(=O)NC2=O
inactive: activation [1] -12.2% | Potency [2] | Potency [3]

CC1(C)CC[C@]2(C(=O)O[C@@H]3O[C@H](CO)[C@@H](O)[C@H](O)[C@H]3O)CC[C@]3(C)C(=CCC4[C@@]5(C)C[C@@H](O)[C@H](O)[C@@](C)(CO)C5CC[C@]43C)C2C1 (stereo not given in full)
inactive: activation [1] 8.4% | Potency [2] | Potency [3]

C/C(=C\C(=O)C[C@@]12C(=O)O[C@]3(C)CC[C@H]1C[C@H]23)C(N)=O
inactive: activation [1] 9.92% | Potency [2] | Potency [3]

C[C@@H]1O[C@@H](O[C@H]2[C@H](O[C@H]3[C@H](O[C@H]4CC[C@@]5(C)C(CC[C@]6(C)C5CC=C5[C@@H]7CC(C)(C)C[C@@H](O)[C@]7(C)CC[C@]56C)[C@@]4(C)CO)O[C@H](C(=O)O)[C@@H](O)[C@@H]3O)O[C@H](C(=O)O)[C@H](O)[C@@H]2O)[C@H](O)[C@H](O)[C@H]1O (stereo not given in full)
inactive: activation [1] 6.87% | Potency [2] | Potency [3]

CC(=O)O[C@H]1C[C@@H](O)C(C)(C)C2C[C@@H](OC(C)=O)[C@@]3(C)C4=CCC(C(CO)CC(O)C5OC5(C)C)[C@]4(C)CCC3[C@]21C (stereo not given in full)
inactive: activation [1] -9.16% | Potency [2] | Potency [3]

CC1CCC2C(C(=O)O)=CC3CC(C)(C)CC132 (stereo not given)
inactive: activation [1] 2.29% | Potency [2] | Potency [3]

Cc1ncc([N+](=O)[O-])n1C[C@H](O)CN1CCOCC1
inactive: activation [1] 2.33% | Potency [2] | Potency [3]

CC(C)NCCCn1c(Sc2cc3c(cc2I)OCO3)nc2c(N)ncnc21
inactive: activation [1] 10% | Potency [2] | Potency [3]

CC1=C(C)C(=O)OC(C(C)C2CCC3C4CC=C5CC(OC6OC(COC7OC(CO)C(O)C(O)C7O)C(O)C(O)C6O)CC(O)C5(C)C4CCC23C)C1 (stereo not given)
inactive: activation [1] 9.16% | Potency [2] | Potency [3]

CC1(O)CCC2C(C3C1CCC3(C)O)C2(C)C (stereo not given)
inactive: activation [1] -1.79% | Potency [2] | Potency [3]

COc1ccc(C(=O)O[C@H]2CC(C)=CC[C@@]3(C)[C@@H](OC(C)=O)C[C@@](O)(C(C)C)[C@H]23)cc1
inactive: activation [1] 1.79% | Potency [2] | Potency [3]

CC(=O)O[C@H]1[C@@H](O)[C@H](O[C@H]2[C@@H]3C=CO[C@@H](O[C@H]4O[C@@H](CO)[C@H](O)[C@@H](O)[C@@H]4O)[C@@H]3[C@@]3(CO)O[C@@H]23)O[C@@H](C)[C@@H]1OC(=O)/C=C/c1ccccc1
inactive: activation [1] -17.9% | Potency [2] | Potency [3]

C=C(CO)C12OC1C1(C)C(=CC2=O)C(O)C(O)CC1C (stereo not given)
inactive: activation [1] 17.9% | Potency [2] | Potency [3]

CC(=O)NC(CCC(=O)O)C(=O)NCCc1ccc(O)cc1 (stereo not given)
inactive: activation [1] -14.5% | Potency [2] | Potency [3]

COC(=O)CC(O)CC(O)/C=C/c1c(C)ccc2c1C(OC(C)=O)CC(C)C2 (stereo not given)
inactive: activation [1] -0.763% | Potency [2] | Potency [3]

C=C1[C@H](OC(C)=O)[C@H]2[C@@H](OC(=O)c3ccccc3)[C@@H](C)C[C@]2(O)[C@@H](OC(C)=O)[C@H](C)/C=C/C(C)(C)C(=O)[C@H](OC(C)=O)[C@H]1OC(C)=O
inactive: activation [1] -3.57% | Potency [2] | Potency [3]

CC(=O)O[C@@H](C[C@@H]1C=C(C)C(=O)O1)[C@H](C)[C@H]1CCC2[C@@]3(C)CC[C@H](O[C@@H]4O[C@H](CO)[C@@H](O)[C@H](O)[C@H]4O[C@@H]4O[C@@H](C)[C@H](O)[C@@H](O)[C@H]4O)C(C)(C)C3CC[C@@]2(C)[C@@]12COC(=O)C2 (stereo not given in full)
inactive: activation [1] 1.79% | Potency [2] | Potency [3]

CC(=O)c1ccc(O[C@@H]2O[C@H](CO[C@@H]3OC[C@@H](O)[C@H](O)[C@H]3O)[C@@H](O)[C@H](O)[C@H]2O)cc1
inactive: activation [1] -12.2% | Potency [2] | Potency [3]

O=C(Cc1ccccc1)OC[C@H]1O[C@H](O[C@H]2O[C@H](CO)[C@@H](O)[C@H](O)[C@H]2O)[C@H](O)[C@@H](O)[C@@H]1O
inactive: activation [1] -3.05% | Potency [2] | Potency [3]

NS(=O)(=O)Nc1ncnc(OCCOc2ncc(Br)cn2)c1-c1ccc(Br)cc1
inactive: activation [1] 18.1% | Potency [2] | Potency [3]

CC(C)c1c(O)ccc2c1CC[C@H]1C(C)(C)CCC[C@]21C
inactive: activation [1] 25.9% | Potency [2] | Potency [3]

C[C@@H](c1nc(-c2ccc(C#N)cc2)cs1)[C@](O)(Cn1cncn1)c1cc(F)ccc1F
inactive: activation [1] -2.33% | Potency [2] | Potency [3]

CC1CC(=O)C2=C(CCC3(O)C(O)c4c(O)cccc4C(=O)C23O)C1 (stereo not given)
inactive: activation [1] 12.2% | Potency [2] | Potency [3]

CC(=O)N[C@@H](C(=O)O[C@H]1CCC(C)(C)[C@@H]2CCC3=C(COC3=O)[C@@]12C)C(C)C
inactive: activation [1] -12.2% | Potency [2] | Potency [3]
